# According to PubChem BioAssay:
# Inconclusive results are not listed. Active and inactive are the calls of the source.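 The calls were made as follows, unless noted: active = viability loss from added drug above about 55%, and viability with drug at most 40%, in both replicates (limit read from the data, passing the limit was not always enough); inconclusive = both conditions met in only one replicate; inactive = neither replicate meets both conditions.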
# Assays:
# [1] = reduced viability of SK-BR-3 breast cancer cells – cell-based, 24 h, human, pilot screen (AID 572;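 active = viability at or below 10% of carrier control in both of two separate runs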;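 also: compound exposure lasted between 18 and 24 h rather than exactly 24 h; 100% = carrier-treated control wells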); conditions: SK-BR-3 viability, CellTiter-Glo luminescence, at 10 µM, stronger effect = lower value
# [2] = HUVEC growth inhibition – cell-based, human, primary screen (AID 575;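 active = viability at or below 30% in both replicate assays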;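 also: 100% = median of untreated cell wells with 0.1% DMSO on each plate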); conditions: HUVEC proliferation, CellTiter-Glo luminescence, 72 h; at 10 µM; stronger effect = lower value
# [3] = H69AR cell proliferation blockers – human, duplicate replicates, primary screen (AID 580;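 active = viability at or under a set limit in both replicates, limit being median viability minus 3 SD, cut at about 48% in these data, passing the limit was not always enough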;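 also: 100% = mean luminescence of untreated wells and 0% = no signal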); conditions: H69AR lung tumor cells viability, ATP luminescence, 72 h; at 10 µM; stronger effect = lower value
# [4] = MRP1 drug-resistance reversers in H69AR cells – cell-based, doxorubicin co-treatment, pilot screen (AID 601); conditions: CellTiter-Glo, 72 h, at 10 µM; for differential viability (reversal): stronger effect = higher value
# [5] = yeast transport mutant growth inhibition pilot in 384-well plates, post-Golgi transport modulator project (AID 636; in the data active = inhibition above about 31%); conditions: absorbance 615 nm, about 18 h, stronger effect = higher value
# [6] = growth suppression of yeast trafficking mutant, preliminary HTS, modulators of trafficking downstream of Golgi apparatus project, 1536-format plate, OD 615 nm (AID 637; in the data active = inhibition above about 30%); conditions: yeast transport mutant growth, absorbance 615 nm, 18 h; stronger effect = higher value
# [7] = Her2 expression decrease, cell viability multiplex – SKBR3 breast tumor cells, AlphaScreen, ATP viability, primary screen (AID 461;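 active = Her2 level under about 52% in both replicate screens, with viability over 70% of control, limit read from the data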;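 as to Her2 level: lower value means less Her2 protein in the cells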;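 as to viability: percent of carrier control wells set as 100% viability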); conditions: SKBR3 Her2 protein level, 18-24 h, measured here: SKBR3 viability, ATP luminescence, at 10 µM
# [8] = molecular target: Receptor tyrosine-protein kinase erbB-2 (Homo sapiens) (UniProt P04626); test: as above; conditions: 18-24 h, at 10 µM, stronger effect = lower value
# Receptor tyrosine-protein kinase erbB-2 (Homo sapiens), sequence (P04626 whole entry, looked up): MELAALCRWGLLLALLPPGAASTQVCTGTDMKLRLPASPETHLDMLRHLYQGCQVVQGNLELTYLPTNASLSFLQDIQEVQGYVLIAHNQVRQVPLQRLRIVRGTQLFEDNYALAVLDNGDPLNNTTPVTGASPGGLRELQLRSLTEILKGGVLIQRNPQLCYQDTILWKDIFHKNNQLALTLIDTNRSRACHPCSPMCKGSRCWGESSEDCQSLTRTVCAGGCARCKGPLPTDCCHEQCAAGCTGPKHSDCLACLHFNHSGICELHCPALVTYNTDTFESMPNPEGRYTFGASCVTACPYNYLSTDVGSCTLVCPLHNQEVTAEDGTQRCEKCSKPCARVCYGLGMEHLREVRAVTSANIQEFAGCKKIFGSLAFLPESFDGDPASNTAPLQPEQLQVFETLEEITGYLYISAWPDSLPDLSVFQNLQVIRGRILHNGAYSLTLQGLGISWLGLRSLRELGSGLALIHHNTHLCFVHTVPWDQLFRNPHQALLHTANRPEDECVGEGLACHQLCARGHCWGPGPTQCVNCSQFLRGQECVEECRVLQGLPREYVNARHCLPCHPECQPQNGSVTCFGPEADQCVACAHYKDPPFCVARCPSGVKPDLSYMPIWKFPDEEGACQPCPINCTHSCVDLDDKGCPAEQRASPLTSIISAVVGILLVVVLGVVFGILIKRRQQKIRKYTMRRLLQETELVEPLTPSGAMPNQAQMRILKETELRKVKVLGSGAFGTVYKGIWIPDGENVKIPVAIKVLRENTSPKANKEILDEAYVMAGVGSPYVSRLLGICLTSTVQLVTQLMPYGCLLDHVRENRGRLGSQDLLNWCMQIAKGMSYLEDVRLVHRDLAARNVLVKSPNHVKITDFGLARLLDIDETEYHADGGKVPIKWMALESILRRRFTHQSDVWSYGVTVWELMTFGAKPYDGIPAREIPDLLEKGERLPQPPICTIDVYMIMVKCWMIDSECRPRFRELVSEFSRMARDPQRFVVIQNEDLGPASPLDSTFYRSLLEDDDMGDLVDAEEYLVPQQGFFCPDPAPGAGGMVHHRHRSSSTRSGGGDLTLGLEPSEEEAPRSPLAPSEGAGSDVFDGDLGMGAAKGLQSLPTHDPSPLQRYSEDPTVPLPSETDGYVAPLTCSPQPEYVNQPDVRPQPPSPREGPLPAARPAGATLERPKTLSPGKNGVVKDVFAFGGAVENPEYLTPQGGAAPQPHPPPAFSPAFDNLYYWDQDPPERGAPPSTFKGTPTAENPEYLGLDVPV
# [9] = S. cerevisiae growth inhibition in permissive medium (OD615), pilot counter-assay for S. cerevisiae lifespan shortening project, permissive growth control (AID 705;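 active = growth inhibition above 25% in both replicates, a cutoff set 3 SD above the mean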); conditions: OD615, 24 h, at 10 µM, stronger effect = higher value
# [10] = S. cerevisiae growth inhibition in restrictive medium, OD615, pilot screen, restrictive growth control, yeast lifespan reduction project (AID 706;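 active = growth inhibition above a set limit, 3 SD over mean compound inhibition, in both replicates, cut at about 43% in these data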;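 also: modified DeaD lifespan yeast strain shifted to restrictive glucose medium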); conditions: OD615, 48 h, at 10 µM, stronger effect = higher value
# [11] = doxorubicin toxicity protection in MRP-1 cells – H69AR cells, CellTiter-Glo, duplicate, MRP-1 activator project, pilot screen (AID 807;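 active = viability increase at or above a cutoff of the median across tested compounds plus 3 SD, cut at about 8.5% in these data, passing the limit was not always enough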;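 also: compound pretreatment 18-22 h then 72 h combined with doxorubicin; 0% = doxorubicin alone and 100% = vehicle without doxorubicin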); conditions: H69AR viability with doxorubicin, CellTiter-Glo luminescence; at 10 µM; stronger effect = higher value
# [12] = viability of HCT116 without oncogenic beta-catenin – human colon tumor cells, pilot screen (AID 823;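 active = cell viability at or below a set limit in both duplicate runs, the limit being the all-compound median minus 4 SD, cut at about 23% in these data, passing the limit was not always enough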;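 also: 0% = wells killed by 20 µM Hyamine and 100% = untreated DMSO cell wells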); conditions: HCT116 beta-catenin knockout viability, CellTiter-Glo, 60 h; at 10 µM; stronger effect = lower value
# [13] = viability of PTEN-null HCT116 cells – cell-based, HCT116 clonal line, CellTiter-Glo, pilot screen (AID 824;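 active = viability at or below 27.92% in each of two runs, the all-compound median minus 4 SD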;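 also: 0% = 20 µM Hyamine control and 100% = vehicle cell control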); conditions: HCT116 PTEN-deleted viability, 60 h, at 10 µM, stronger effect = lower value
# [14] = RAM pathway blockade in budding yeast – dse1pr::URA3 reporter, 5-FOA selection, pilot screen (AID 869;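 active = inhibition over a set limit, the all-compound mean plus 3 SD, in both replicate runs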;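 also: 0% = DMSO wells with no growth and 100% = 10 µM 1-NA-PP1 with full growth; RAM network block rescues cells from 5-FOA so hits raise OD615 growth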); conditions: S. cerevisiae dse1pr::URA3 5-FOA growth, OD615, 2 d; at 10 µM; stronger effect = higher value; strain carries analog-sensitive mutant Cbk1 kinase
# [15] = H69AR cells + 2 uM doxorubicin, measured here: viability with 2 uM doxorubicin, stronger effect = lower value
# [16] = H69AR cells, compound alone cytotoxicity
SMILES,viability [1],viability [2],viability [3],differential viability (reversal) ([4]; H69AR cells + 2 uM doxorubicin),"viability [4, 15] [%]","viability [4, 16] [%]",inhibition [5],inhibition [6],viability [7] [%],Her2 level [8],growth inhibition [9],growth inhibition [10],viability increase [11],viability [12],viability [13],inhibition [14]
O=c1[nH]c(NCc2ccccc2)nc2c1CCCC2,87% (inactive),115% (inactive),104% (inactive),7.85% (inactive),96.5,104,-4.19% (inactive),-10% (inactive),,,,,,,,
Cc1cc(C)c2c(=O)[nH]c(=O)n(Cc3ccccc3)c2n1,,81.7% (inactive),95.7% (inactive),10.9% (inactive),84.8,95.7,-5.26% (inactive),6.55% (inactive),64,75.5% (inactive),,,,,,
CCn1c(SCc2nc(-c3cccs3)no2)nnc1-c1c[nH]c2ccccc12,99% (inactive),,78.8% (inactive),4.39% (inactive),74.4,78.8,-5.26% (inactive),-5.67% (inactive),99,65.5% (inactive),,,,,,
CC1=C(C(=O)OCC(C)C)C(c2cc3c(cc2Br)OCO3)NC(=O)N1C (configuration not stated),99% (inactive),,88.9% (inactive),-12.5% (inactive),101,88.9,-1.82% (inactive),-3.83% (inactive),99,75% (inactive),0.885% (inactive),-13.9% (inactive),-2.54% (inactive),81.2% (inactive),68.4% (inactive),-0.395% (inactive)
CCN1CCN(Cc2nc3c(c(=O)[nH]c(=O)n3C)n2Cc2ccccc2Cl)CC1,,87.9% (inactive),92% (inactive),-4.17% (inactive),96.2,92,-0.51% (inactive),-3.17% (inactive),80.5,114% (inactive),,,,,,
Cc1cc(C(F)(F)F)c2c(C)nn(CCc3nn[nH]n3)c2n1,105% (inactive),91.4% (inactive),96.1% (inactive),-1.98% (inactive),98.1,96.1,0.14% (inactive),12.2% (inactive),,,,,,,,
O=C(CCCCCn1c(=S)[nH]c2cc3c(cc2c1=O)OCO3)N1CCN(Cc2ccccc2)CC1,83% (inactive),,,7.46% (inactive),55.3,62.7,-4.73% (inactive),-0.66% (inactive),83,77.5% (inactive),,,,,,
O=C(c1ccc(Cl)cc1)N1CCCOC1,89% (inactive),113% (inactive),92% (inactive),7.33% (inactive),84.7,92,-8.11% (inactive),-1.27% (inactive),,,,,,,,
CN(C)CCCN1c2ccccc2Sc2ccccc21,66.5% (inactive),74.2% (inactive),74.7% (inactive),-8.33% (inactive),83,74.7,,,,,,,,,,
OC(CCN1CCCC1)(c1ccccc1)C1CCCCC1 (configuration not stated),93% (inactive),69.5% (inactive),95.9% (inactive),6.63% (inactive),89.3,95.9,,,,,,,,,,
S=c1[nH]nc(Cc2ccccc2)n1Cc1ccco1,78% (inactive),108% (inactive),96.3% (inactive),-2.76% (inactive),99.1,96.3,-1.64% (inactive),-6.94% (inactive),,,,,,,,
Cn1c(=O)n(CCN2CCOCC2)c(=O)c2c1nc1n2CCN1c1ccccc1,,52.8% (inactive),67.9% (inactive),4.43% (inactive),63.5,67.9,3.51% (inactive),-2.54% (inactive),41.5,102% (inactive),,,,,,
COc1ccc(-n2c(SCC(N)=O)nc3sc4c(c3c2=O)CCN(C)C4)cc1,126% (inactive),93.5% (inactive),101% (inactive),-9.52% (inactive),111,101,6.16% (inactive),-1.94% (inactive),,,,,,,,
OC(CCCN1CCC(O)(c2ccc(Cl)cc2)CC1)c1ccc(F)cc1 (configuration not stated),89% (inactive),73.1% (inactive),66.1% (inactive),-6.19% (inactive),72.3,66.1,2.47% (inactive),4.5% (inactive),,,,,,,,
CC(C)N=c1cc2n(-c3ccc(Cl)cc3)c3ccccc3nc-2cc1Nc1ccc(Cl)cc1,102% (inactive),9.11% (active),64.4% (inactive),-6.59% (inactive),71,64.4,,,,,,,,,,
COC(=O)c1ccc2c(=O)n(Cc3ccco3)c(SCC(=O)Nc3ccc(C)c(Cl)c3)nc2c1,77.5% (inactive),,8.06% (active),-2.23% (inactive),10.3,8.06,-1.71% (inactive),-2.7% (inactive),77.5,59.5% (inactive),,,,,,
CCOC(=O)c1cnn(-c2ncnc3c2cnn3Cc2ccccc2)c1N,99.5% (inactive),,17.2% (active),-14.3% (inactive),31.5,17.2,-5.33% (inactive),-2.58% (inactive),99.5,84.5% (inactive),,,,,,
COc1ccc(Cn2nnnc2C(c2cccnc2)N2CCN(c3ccc(O)cc3)CC2)cc1 (configuration not stated),99.5% (inactive),,82.5% (inactive),-10.7% (inactive),93.2,82.5,-6.4% (inactive),4.19% (inactive),99.5,89.5% (inactive),,,,,,

SMILES,viability [1],viability [2],viability [3],differential viability (reversal) ([4]; H69AR cells + 2 uM doxorubicin),"viability [4, 15] [%]","viability [4, 16] [%]",inhibition [5],inhibition [6],viability [7] [%],Her2 level [8],growth inhibition [9],growth inhibition [10],viability increase [11],viability [12],viability [13],inhibition [14]
COc1cc(C)nc(N2CCCC(C(=O)Nc3cccc(Cl)c3Cl)C2)n1 (configuration not stated),71% (inactive),,,-1.86% (inactive),58.3,56.4,0.39% (inactive),-10.2% (inactive),71,62.5% (inactive),,,,,,
Cn1c(=O)[nH]c(=O)c2c1nc(CN1CCN(c3cccc(Cl)c3)CC1)n2CCc1ccccc1,75% (inactive),,,-1.32% (inactive),24.8,23.5,-1.04% (inactive),-6.98% (inactive),75,96% (inactive),,,,,,
O=C(NC1CCCc2ccccc21)C1CCN(c2nnc(-n3cccc3)s2)CC1 (configuration not stated),84.5% (inactive),,97.3% (inactive),6.74% (inactive),90.6,97.3,1.41% (inactive),-2% (inactive),84.5,94.5% (inactive),-1.88% (inactive),-6.53% (inactive),-4.06% (inactive),89.5% (inactive),85% (inactive),1.14% (inactive)
CCCc1ccc(Oc2cn[nH]c2-c2ccc(O)c(C)c2O)cc1,106% (inactive),,,-26.3% (inactive),34.6,8.33,100% (active),100% (active),106,76.5% (inactive),,,,,,
O=C(Cn1nc(-c2ccc(Cl)cc2)ccc1=O)NCCCN1CCN(Cc2ccccc2)CC1,75% (inactive),,90.1% (inactive),-3.28% (inactive),93.4,90.1,-0.26% (inactive),-3.55% (inactive),75,106% (inactive),,,,,,
N#Cc1ccccc1Cn1c(=O)n(Cc2ccc(C(=O)NCc3ccco3)cc2)c(=O)c2sccc21,75.5% (inactive),,77.8% (inactive),9.52% (inactive),68.3,77.8,-1.28% (inactive),-1.67% (inactive),75.5,80% (inactive),,-22.5% (inactive),-4.44% (inactive),91.3% (inactive),79.5% (inactive),2.11% (inactive)
CCCc1cc(-n2ccnc2)n2c(nc3ccccc32)c1C#N,89.5% (inactive),,,-10.1% (inactive),55.8,45.8,-3.92% (inactive),2.06% (inactive),89.5,74% (inactive),,,,,,
CNCCCC1c2ccccc2C=Cc2ccccc21,82% (inactive),69.5% (inactive),92% (inactive),15.2% (inactive),76.7,92,,,,,,,,,,
CCn1c2ccccc2c2cc(N)ccc21,117% (inactive),,,-6.75% (inactive),56.8,50,-5.73% (inactive),1.59% (inactive),117,91.5% (inactive),,,,,,
COc1ccc(C(=O)NC(=O)CSc2nnc(-c3ccco3)n2-c2ccccc2)cc1,90% (inactive),109% (inactive),105% (inactive),16.3% (inactive),88.7,105,-7.3% (inactive),-0.55% (inactive),,,,,,,,
Cc1nnc(N(C)C(=O)Cc2ccc3c(c2)OCO3)s1,94% (inactive),92.6% (inactive),94.6% (inactive),5.27% (inactive),89.3,94.6,2.47% (inactive),8.71% (inactive),,,,,,,,
CNCCC=C1c2ccccc2CCc2ccccc21,23%,71.6% (inactive),80.1% (inactive),4.63% (inactive),75.5,80.1,,,,,,,,,,
CCN(CCCCOC(=O)c1ccc(OC)c(OC)c1)C(C)Cc1ccc(OC)cc1 (configuration not stated),88% (inactive),64.4% (inactive),78.9% (inactive),6.16% (inactive),72.8,78.9,,,,,,,,,,
O=C(NC1CCCC1)C(c1cccs1)N(C(=O)c1ccno1)c1ccccc1 (configuration not stated),,95.2% (inactive),91.2% (inactive),6.13% (inactive),85.1,91.2,-3.78% (inactive),5.08% (inactive),57.5,92% (inactive),,,,,,
COc1ccc(-c2cc3ccc(OCc4nn[nH]n4)cc3oc2=O)cc1,104% (inactive),99.2% (inactive),102% (inactive),14.1% (inactive),87.5,102,-6.58% (inactive),1.29% (inactive),,,,,,,,
Cc1ccccc1-n1nnc2c(=O)oc3ccccc3c21,99.5% (inactive),64.9% (inactive),85.8% (inactive),1.29% (inactive),84.5,85.8,-4.47% (inactive),5.83% (inactive),,,,,,,,
O=C(COC(=O)c1cccc(S(=O)(=O)N2CCc3ccccc32)c1)NC1CCS(=O)(=O)C1 (configuration not stated),90% (inactive),114% (inactive),102% (inactive),0.47% (inactive),101,102,-4.05% (inactive),-7.64% (inactive),,,,,,,,
